Reference: ChEMBL document CHEMBL3988442, “University of Dundee, Small-Polar-MMV Screening Library” (2021)
Among all 48,000 compounds or so, about 13,000 (27%) showed an effect of 50% or more. The list shows a part of the results.

System: Wolbachia pipientis
Assay: Anti-Wolbachia Cell-Based Screen
Type: functional
Design: scale not given: in the data most compounds retested in dose-response had high values
Conditions: 5 µM

SMILES | Percent Effect [%]
COc1c(CNCC(O)c2ccccc2)c(C(C)C)nn1C (centres undefined) | 92.93
O=C1NC2(CCN(C(=O)c3ccc(Cl)cn3)CC2)CC1c1ccccc1 (centres undefined) | -25.51
CCN(Cc1cc(=O)n2cc(Br)ccc2n1)C1CC1 | 1.133
Cc1ccc(-c2cc(C(F)(F)F)nc(N3CCOCC3)n2)s1 | 100.5
CC(=O)Nc1nc(-c2ccc(C)c(C)c2)c[nH]1 | -24.79
Cc1noc(CCCC(=O)NC(C)c2cn(-c3ccccc3)nn2)n1 (centres undefined) | -6.671
Cc1ccccc1C(=O)N1C[C@@H](O)[C@H](N2CCOCC2)C1 | 137.5
O=C(NS(=O)(=O)c1cnn(-c2ccccc2F)c1)c1ccco1 | -14.51
CCC(=O)N1CCN(c2ccc(C(=O)OC)cc2)CC1C (centres undefined) | -6.169
CNc1nc(C)cc(NCc2cc(C)cc3c(C)c(C)[nH]c23)n1 | -6.475
O=C1NCCc2c1sc1ccc(C(=O)N3CC[C@H](CO)[C@H](O)C3)cc21 | 1.887
CN(CCO)c1nc(-c2ccccn2)nc2c1CCNC2 | -7.259
CCOc1ncccc1CNC(=O)Nc1ccc(CC)cc1 | 115
CCS(=O)(=O)N1C[C@@H](C(=O)NC(C)C)[C@@]2(Cc3ccccc3C(=O)N2)C1 | 141.4
Cc1ncccc1OC1(C(=O)NCCCN2CCOCC2)CCNCC1 | -8.588
Cc1csc([C@@H]2C[C@@H]3CCN(Cc4cnn(C)c4)C[C@H]3O2)n1 | -7.419
CNC(=O)C(C)CN(C)C(=O)Nc1ccc(Cl)cc1-n1cccc1 (centres undefined) | 0.2413
Cc1ncc(C(=O)N2CCC(N3CCc4ccccc4C3)CC2)c(O)n1 | -7.9
C[C@@H]1CN(Cc2ccncc2)C[C@@]1(O)C1CC1 | 102.1
CCNC(=O)[C@@H]1C[C@@H](N)CN1Cc1ccc2cccc(Cl)c2n1 | -2.31
Cc1nn(C)cc1-c1ccnc(N(C)Cc2ccoc2)n1 | -63.97
CS(=O)(=O)c1ccc(OCCNCc2c(F)cccc2F)cc1 | -4.502
Cc1ccccc1C(=O)NCc1ccc(N2CCNC(=O)C2)c(F)c1 | -11.32
Cc1nccc(CNS(=O)(=O)N2CCCC2c2ccc(C)o2)n1 (centres undefined) | -6.689
CCC(=O)N1CCc2nc3cc(OC)c(OC)cc3c(=O)n2CC1 | -9.574

SMILES | Percent Effect [%]
Cc1cc(C)nc(N2CCC(c3cccc(CCC(=O)O)n3)CC2)n1 | 80.96
COc1cccc2c1OCCCN(Cc1ncccc1C(=O)O)C2 | 13.59
Cc1noc(C)c1CN1C[C@@H](NC(=O)N(C)C)[C@H](C(C)C)C1 | -17.12
CCc1noc(CN2CCCC(Cn3nc(C)nc3C)C2)n1 (centres undefined) | 134.9
O=c1c2sccc2ncn1Cc1cc(C2CC2)[nH]n1 | 88.09
COc1ccc(-c2noc(CCC(=O)N3CCOCC3(C)C)n2)cc1 | 3.097
CS(=O)(=O)N1CCC(Oc2ccc(C(=O)NCC3CCC3)cc2Cl)CC1 | -2.678
CC(C)c1cc2c(O)nc(CSCC(=O)NCc3ccncc3)nc2s1 | 17.11
COc1c(C2CCCN2C(=O)c2csc(C3CC3)n2)c(C)nn1C (centres undefined) | 61.26
COc1ncccc1CN1CCN(c2noc(C(C)C)n2)CC1 | -8.091
CCn1ncc2c1C(COC)CN(Cc1ccc(C)o1)C2 (centres undefined) | 99.39
Cc1ccc(CN(CCCO)Cc2nc3ccccc3[nH]2)s1 | -7.789
O=C([C@@H]1CCCN1c1nccc(Nc2ccccc2)n1)N1CCCCC1 | 107.6
CC(C)c1ccc(C(O)Cn2c(=O)c(C#N)cn(C3CC3)c2=O)cc1 (centres undefined) | -1.509
O=S(=O)(c1ccc2c(c1)OCCO2)N1CCC(OCc2ccccn2)C1 (centres undefined) | -6.121
O=C(NC1CCCCC1)N1CCC(n2cc(-c3ccccn3)nn2)CC1 | -3.255
Cc1nnc(N2CCN(C(=O)NC3CC3)CC2)c(C(N)=O)c1C | -22.89
O=C1NC2(CCN(C(=O)Cc3ccsc3)CC2)CC1c1ccccc1 (centres undefined) | 6.926
c1cnc(N2CC3(CCN(C4CCOC4)CC3)c3ccccc32)nc1 (centres undefined) | 13
O=C(NCC(F)(F)F)C1CCC(=O)N(C2CCCC2)C1 (centres undefined) | 11.17
Cc1cc(C[C@@H]2COC[C@@H]2NC(=O)Cn2c(=O)oc3ccccc32)on1 | -2.365
CC(SCCNS(=O)(=O)c1cnn(C)c1)c1cccs1 (centres undefined) | 10.16
CC(C(=O)NCc1cccs1)N1CCN(Cc2nccn2C)CC1 (centres undefined) | 4.204
CC(C)(CNC(=O)NCCc1ccn(-c2ccccc2)n1)C(N)=O | 145.8
CCNC(=O)N1CCN(Cc2nc3ccccc3[nH]2)[C@@H]2CS(=O)(=O)C[C@@H]21 | 3.535

SMILES | Percent Effect [%]
CCOc1ccc([C@@H]2N[C@H](c3nccs3)Cc3ccsc32)cc1OC | 113.5
O=C(Nc1ccc(N2CCCCC2)nc1)N1CCc2sccc2C1 | 2.777
Cc1ccc(-c2nnc([C@H]3CCN(C4CCC4)C3)o2)cc1 | 10.26
Cc1ccsc1-c1nnc(SCC(=O)O)n1C(C)c1ccccc1 (centres undefined) | -0.1706
CC(C)CN1CC[C@H](c2nnc(COc3ccc(F)cc3)o2)C1 | 3.256
COC(=O)C1Cc2nc[nH]c2CN1Cc1ccc(Sc2ncccn2)o1 (centres undefined) | 2.291
O=C1N(Cc2cccc(F)c2F)CCCC1(O)CN1CCCOCC1 (centres undefined) | -6.352
O=C(CN1C(=O)CCNC1=O)N1CCC2(CCc3ccccc32)CC1 | -1.469
O=C(NCC(CO)Cc1cccc(OC(F)(F)F)c1)c1cnccn1 (centres undefined) | 103
CS(=O)(=O)N1CCO[C@@H]2CCN(Cc3ccncc3)CC[C@H]21.O=C(O)C(F)(F)F.O=C(O)C(F)(F)F | 114.1
Cn1cccc1C(=O)N1CC2(CCN(C(=O)c3cccnc3)C2)C1.O=C(O)C(F)(F)F | 98.8
CN(C(=O)CSc1ccccn1)C1CCCN(CCc2ccccc2)C1 (centres undefined) | -2.321
Cc1noc([C@H]2C[C@@H]3CCN(c4nnc(C)s4)C[C@H]3O2)n1.O=C(O)C(F)(F)F | 107.3
COC(=O)c1ccc(CN2CCN(Cc3nc(C)no3)CC2)s1 | 97.03
O=c1n(Cc2cccc(F)c2)nc2ncccn12 | 124.9
CCN1C[C@H]2C3(CCN(C(=O)NC(C)C)CC3)CC[C@@]2(C(=O)NC)C1.O=C(O)C(F)(F)F | -18.02
O=c1c2cccnc2cnn1CC(O)c1ccc(F)c(F)c1 (centres undefined) | -16.55
CCCn1cc(C(=O)NCc2nnc(-c3ccc(C)nc3)o2)c(C)n1 | 141.9
O=C(CN(Cc1ccco1)C1CC1)Nc1ccc(Br)cn1 | 5.807
Cc1ccc(N2CCN(C(=O)COc3ncccn3)CC2)nn1 | -4.899
c1ccn(Cc2nnc3n2CCCN(c2cnccn2)C3)c1 | 100.7
CCN1CCN(C(=O)CCC2CCN(C(=O)CCSC)CC2)CC1 | 1.019
Cn1c(=O)[nH]c(=O)n2c(CC(=O)Nc3ccccc3)cnc12 | 114.1
Cc1cc(C(=O)N2CCC(NC(=O)c3cccnc3)CC2)c(C)o1 | -8.9
CN(Cc1nccs1)c1nc(-c2ccccn2)nc2c1CCNCC2 | -16.23

SMILES | Percent Effect [%]
COc1ccc(Cl)cc1CNC(=O)CN1CCC2(CCOC2)C1 (centres undefined) | 5.478
CCc1nccn1C1CCCN(C(=O)c2cc3nc(C)ccc3o2)C1 (centres undefined) | -10.67
O=C(NC[C@H]1OC[C@@H]2CCN(C3CCOCC3)C[C@@H]21)c1ccncc1.O=C(O)C(F)(F)F.O=C(O)C(F)(F)F | -8.097
Cc1n[nH]c(C)c1C1CCCN1C(=O)c1coc(Br)c1 (centres undefined) | 4.835
FC(F)(F)c1csc(N2CCN(Cc3ccccn3)CC2)n1 | 72.86
COc1ccc(CC(=O)N2CC[C@@H]3CN(C)S(=O)(=O)[C@@H]3CC2)cc1 | 96.9
CC(C)N(Cc1cccnc1)C(=O)CNc1ccc(C#N)cc1 | -12.71
CCN(Cc1nc(-c2ccco2)no1)Cc1cccc2c1OCO2 | -4.038
COC(=O)c1ccc(N2CCN(C(=O)CC(F)(F)F)C(C)C2)cc1 (centres undefined) | -6.136
CC(CNC(=O)CCCc1ccccn1)c1ccsc1 (centres undefined) | 1.971
COc1ccccc1C(O)CNCc1c(C(C)C)nn(C)c1N(C)C (centres undefined) | 2.712
CCNC(=O)C1CCCN(Cn2nc(C(C)(C)C)ccc2=O)C1 (centres undefined) | 2.332
Cc1cccc(C(C)CNS(=O)(=O)CCCC#N)c1 (centres undefined) | 5.748
Cc1csc(C(C)(C)NCC(=O)N2CCCC(C(F)(F)F)C2)n1 (centres undefined) | -11.49
Cn1ccc(NC(=O)Cc2cccc(F)c2)n1 | -26.85
CC1=C(C#N)C(=O)NC(=O)/C1=C\c1c(C)nn(-c2ccc(Cl)cc2)c1O | 109.3
CN1CCCN(C(=O)c2nc3c(n2C)CCN(c2ncccn2)C3)CC1 | 6.305
Cc1nc[nH]c1CN(Cc1ccccc1F)C1CC(C)(C)NC(C)(C)C1.O=C(O)CC(O)(CC(=O)O)C(=O)O | 111.6
CC1(C(=O)NCc2cccc(C(F)(F)F)c2)CCOCC1 | 102.7
CN1CCOC(CNCc2nc(-c3cccnc3)no2)C1 (centres undefined) | 17.39
Cc1ccc(-c2nc(C(=O)NCC3CCOC3)cs2)cc1 (centres undefined) | 113.2
O=C(c1cccnc1-n1cccn1)N1CCN(CC2CC2)CC1 | -16.04
CN(C)C(=O)CCCn1ccc(NCc2ccc(C#N)cc2)n1 | -12.19
Cc1cc(=O)n(CC(=O)Nc2cccc(Cl)c2)nc1C | -4.372
